# Assay results as given in the supplement of paper PMC12645437, “Orthogonal IMiD-Degron Pairs Induce Selective Protein Degradation in Cells” (ACS Chemical Biology, 2025).
# The full ranking holds about 8,300 sequences; the median of “log2 fold change of degron read counts, EGFP-low vs EGFP+ sorted cells (limma voom), compound-induced degradation” is about -1.1, and the highest 2% start at about 3.2. Shown is part of a subset that was picked to be rich in the highest values.
# T1: CRBN, Q96SW2
# T1 chain: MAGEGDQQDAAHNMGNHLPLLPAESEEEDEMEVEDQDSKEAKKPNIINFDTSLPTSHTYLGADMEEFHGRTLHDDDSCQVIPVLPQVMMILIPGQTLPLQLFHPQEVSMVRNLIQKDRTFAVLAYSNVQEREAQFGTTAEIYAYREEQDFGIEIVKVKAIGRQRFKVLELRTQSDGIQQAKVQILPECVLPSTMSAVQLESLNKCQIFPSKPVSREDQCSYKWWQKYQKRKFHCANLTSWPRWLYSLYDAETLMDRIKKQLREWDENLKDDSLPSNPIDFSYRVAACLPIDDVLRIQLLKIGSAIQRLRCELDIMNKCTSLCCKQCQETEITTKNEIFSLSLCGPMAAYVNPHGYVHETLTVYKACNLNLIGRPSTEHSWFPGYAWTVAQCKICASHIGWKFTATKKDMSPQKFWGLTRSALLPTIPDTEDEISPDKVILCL
# Molecular target: T1, CRBN, Q96SW2
# Assay: log2 fold change of degron read counts, EGFP-low vs EGFP+ sorted cells (limma voom), compound-induced degradation; higher = more compound-induced degradation of the degron-EGFP fusion; degrons are variants of IKZF1/3 zinc finger 2; compound dose not given here
# Conditions: Jurkat, 18 h
# [1] = compound: compound 19 (5-tert-butyl-thalidomide)
# [2] = compound: compound 22 (5-morpholino-thalidomide)
# [3] = compound: compound 33 (diphenyl IMiD analogue)
# 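Also: pooled lentiviral library of zinc finger degron-EGFP fusions in mCherry-positive Jurkat cells, FACS-sorted after compound exposure, with degron abundance counted by next-generation sequencing.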
Sequence,log2 fold change of degron read counts [1],log2 fold change of degron read counts [2],log2 fold change of degron read counts [3],log2 fold change of degron read counts (compound: thalidomide)
"FICEICGRMFTQKGNLLRHIKL [46F_47I_49E_50I_52G_53R_54M_55F_67L_, Q9UKT9]",-2.48,-1.85,-0.238,-0.738
"FACPICGATFTQKGNLLRHIKL [46F_47A_49P_50I_52G_53A_54T_55F_67L_, Q9UKT9]",3.39,1.82,1.17,0.639
"FCCPICGATFTQKGNLLRHIKL [46F_47C_49P_50I_52G_53A_54T_55F_67L_, Q9UKT9]",1.51,1.82,2.36,2.09
"FSCPICGATFTQKGNLLRHIKL [46F_47S_49P_50I_52G_53A_54T_55F_67L_, Q9UKT9]",2.78,2.14,2.34,1.5
"FRCPICGATFTQKGNLLRHIKL [46F_47R_49P_50I_52G_53A_54T_55F_67L_, Q9UKT9]",-0.752,-0.483,1.07,1.12
"FFCPICGATFTQKGNLLRHIKL [46F_47F_49P_50I_52G_53A_54T_55F_67L_, Q9UKT9]",2.81,3.61,1.65,1.35
"FICPICGATFTQKGNLLRHIKL [46F_47I_49P_50I_52G_53A_54T_55F_67L_, Q9UKT9]",-1.06,1.53,1.48,1.86
"FKCPICGATFTQKGNLLRHIKL [46F_47K_49P_50I_52G_53A_54T_55F_67L_, Q9UKT9]",-1.47,-2.7,-2.3,-1.17
"FMCPICGATFTQKGNLLRHIKL [46F_47M_49P_50I_52G_53A_54T_55F_67L_, Q9UKT9]",-1.31,0.0387,2.08,1.34
"FNCPICGATFTQKGNLLRHIKL [46F_47N_49P_50I_52G_53A_54T_55F_67L_, Q9UKT9]",1.88,0.692,1.59,0.652
"FQCPICGATFTQKGNLLRHIKL [46F_47Q_49P_50I_52G_53A_54T_55F_67L_, Q9UKT9]",0.717,2.74,2.33,3.56
"FVCPICGATFTQKGNLLRHIKL [46F_47V_49P_50I_52G_53A_54T_55F_67L_, Q9UKT9]",-0.613,1.74,1.8,2.23
"FGCPICGATFTQKGNLLRHIKL [46F_47G_49P_50I_52G_53A_54T_55F_67L_, Q9UKT9]",3.46,2.4,2.17,1.08
"FECPICGRRFTQKGNLLRHIKL [46F_47E_49P_50I_52G_53R_54R_55F_67L_, Q9UKT9]",-0.662,-1.27,0.491,2.58
"FRCPQCGADFTQKGNLLRHIKL [46F_47R_49P_50Q_52G_53A_54D_55F_67L_, Q9UKT9]",-3.08,-3.48,-0.625,-1.35
"LCCNQCGFCCTQKGNLLRHIKL [46L_47C_49N_50Q_52G_53F_54C_55C_67L_, Q9UKT9]",-1.92,-2.67,-1.9,-2

Sequence,log2 fold change of degron read counts [1],log2 fold change of degron read counts [2],log2 fold change of degron read counts [3],log2 fold change of degron read counts (compound: thalidomide)
"FDCDICGAFFTQKGNLLRHIKL [46F_47D_49D_50I_52G_53A_54F_55F_67L_, Q9UKT9]",-1.35,-2.45,-1.91,-1.7
"LMCEICGFKCTQKGNLLRHIKL [46L_47M_49E_50I_52G_53F_54K_55C_67L_, Q9UKT9]",0.00993,-0.209,0.918,1.45
"FHCNQCGHMFTQKGNLLRHIKL [46F_47H_49N_50Q_52G_53H_54M_55F_67L_, Q9UKT9]",-2.28,-2.39,-2.58,-2.2
"FECPICGATFTQKGNLLRHIKL [46F_47E_49P_50I_52G_53A_54T_55F_67L_, Q9UKT9]",0.0819,-0.536,1.91,2.9
"FWCPICGATFTQKGNLLRHIKL [46F_47W_49P_50I_52G_53A_54T_55F_67L_, Q9UKT9]",2.22,3.57,1.64,0.523
"FGCNICGATFTQKGNLLRHIKL [46F_47G_49N_50I_52G_53A_54T_55F_67L_, Q9UKT9]",0.0778,1.89,1.52,0.109
"FDCPICGATFTQKGNLLRHIKL [46F_47D_49P_50I_52G_53A_54T_55F_67L_, Q9UKT9]",1.59,0.119,1.11,1.68
"FCCDICGATFTQKGNLLRHIKL [46F_47C_49D_50I_52G_53A_54T_55F_67L_, Q9UKT9]",0.685,1.05,1.24,0.177
"FLCPICGATFTQKGNLLRHIKL [46F_47L_49P_50I_52G_53A_54T_55F_67L_, Q9UKT9]",-1.02,-0.515,1.48,1.68
"FLCDICGATFTQKGNLLRHIKL [46F_47L_49D_50I_52G_53A_54T_55F_67L_, Q9UKT9]",-1.67,-1.74,-0.434,-0.565
"FQCDICGATFTQKGNLLRHIKL [46F_47Q_49D_50I_52G_53A_54T_55F_67L_, Q9UKT9]",-0.685,1.86,0.81,3.25
"FQCNICGATFTQKGNLLRHIKL [46F_47Q_49N_50I_52G_53A_54T_55F_67L_, Q9UKT9]",-0.501,1.47,1.42,3.87
"FYCPICGATFTQKGNLLRHIKL [46F_47Y_49P_50I_52G_53A_54T_55F_67L_, Q9UKT9]",3.2,3.57,2.42,1.16
"FTCPICGATFTQKGNLLRHIKL [46F_47T_49P_50I_52G_53A_54T_55F_67L_, Q9UKT9]",0.225,2.5,2.28,2.88
"FYCNICGATFTQKGNLLRHIKL [46F_47Y_49N_50I_52G_53A_54T_55F_67L_, Q9UKT9]",0.426,2.67,0.933,-0.961
